Experimental data as given in PubChem BioAssay.
For part of these data: Measured potencies and affinities stand elsewhere. Active and inactive are the calls of the source.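 How the source made its calls, unless noted: active means compound raising the membrane signal above positive-control mean plus 3 SD in both repeats, and a primary screen hit; inactive means the rest.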

Experiments:
[1] = tested on: TRPC4 beta (transient receptor potential cation channel C4), mouse; assay: TRPC4 cation channel opening, retest – cell-based, Fluo4 calcium, HEK293 TRPC4beta/mu-opioid, duplicates, 10 µM, confirmation (AID 2426;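 active means fluorescence ratio normalized to control raised more than 50% in primary screen plus both repeat runs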); settings: Fluo4 calcium fluorescence, at 10 µM; hits give high values
[2] = tested on: transient receptor potential cation channel C4 beta (TRPC4), mouse; assay: TRPC4 cation channel opening, second retest – cell-based, second round, Fluo4, HEK293 TRPC4beta/mu-opioid, 1 µM, confirmation (AID 2461;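 active means primary screen active and over 50% activation in each of two duplicate runs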); settings: Fluo4 calcium fluorescence, at 1 µM; hits give high values
[3] = tested on: TRPC4 (transient receptor potential cation channel C4 beta), mouse; assay: potentiation of DAMGO EC20 TRPC4 response – cell-based, second round, Fluo-4, HEK293 TRPC4beta/mu-opioid, 1 µM, confirmation (AID 2554;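 active means primary screen hit whose fluorescence ratio, in both repeats, exceeds the weak agonist control mean by 3 SD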); settings: DAMGO EC20, Fluo-4 calcium flux, at 1 µM; hits give high values
[4] = tested on: TRPC4 beta (transient receptor potential cation channel C4), mouse; assay: potentiation of DAMGO EC20 TRPC4 response – cell-based, Fluo-4, HEK293 TRPC4beta/mu-opioid, confirmation (AID 2555;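 active means primary screen hit whose calcium fluorescence ratio, in both repeats, exceeds the weak agonist control mean by 3 SD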); settings: DAMGO EC20, Fluo-4 calcium flux, at 10 µM; hits give high values
[5] = target: Short transient receptor potential channel 4 (Mus musculus) (UniProt Q9QUQ5); assay: blockers of DAMGO-evoked TRPC4 calcium flux – cell-based, Fluo4, HEK293 TRPC4beta/mu-opioid, confirmation (AID 2636;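 active means calcium signal cut by more than 3 SD below the full-agonist control yet still positive, in both repeats and the earlier primary screen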); settings: at 10 µM; hits give high values
[6] = target: Short transient receptor potential channel 4 (Mus musculus) (UniProt Q9QUQ5); assay: blockers of DAMGO-evoked TRPC4 calcium flux – cell-based, second round, Fluo4, HEK293 TRPC4beta/mu-opioid, 1 µM, confirmation (AID 2637;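 active means calcium signal ratio cut to more than 3 SD under the fully stimulated control mean yet still positive, in both repeats and the primary screen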;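 on inhibition: percent of integrated ratio relative to wells lacking test compound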); settings: at 1 µM; hits give high values
[7] = target: Short transient receptor potential channel 4 (Mus musculus) (UniProt Q9QUQ5); assay: calcium entry via TRPC4 opening agents – cell-based, HEK293 TRPC4/mu-opioid, Fluo-4 calcium, dose response (AID 434937;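 active means primary screen activator hit with a dose response curve and TRPC4 channel activation at any tested dose; inactive means no activation, no dose response, or not a primary hit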); settings: HEK293 TRPC4 cells, Fluo-4 calcium fluorescence ratio; series mostly up to 20 µM
[8] = target: Short transient receptor potential channel 4 (Mus musculus) (UniProt Q9QUQ5); assay: potentiation of DAMGO-evoked TRPC4 calcium signal – cell-based, HEK293 TRPC4/mu-opioid, Fluo-4 calcium, EC20 DAMGO, dose response (AID 434941;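 active means earlier screen potentiator hit that boosts the TRPC4 ion channel at some dose, with a dose response; inactive means no potentiation, no dose response, or not a prior hit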;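 further: calcium entry triggered by an EC20 dose of DAMGO at the co-expressed mu-opioid receptor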); settings: HEK293 TRPC4/mu-opioid cells, Fluo-4 calcium fluorescence; series mostly up to 20 µM
[9] = target: Short transient receptor potential channel 6 (Mus musculus) (UniProt Q61143); assay: TRPC6 blockade by TRPC4 inhibitor hits – cell-based, HEK293, membrane potential dye, duplicate, selectivity assay for TRPC4 inhibitor project, confirmation (AID 434948;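 active means active in primary screen and both duplicates, each dropping signal beyond three positive-control SD with fluorescence still positive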); settings: HEK293 TRPC6, membrane potential dye fluorescence, at 10 µM, stimulated with maximal-effect acetylcholine; hits give high values
[10] = target: Short transient receptor potential channel 6 (Mus musculus) (UniProt Q61143); assay: TRPC6 opening by TRPC4 activator hits – cell-based, HEK293, membrane potential dye, duplicate, selectivity assay for TRPC4 activator project, confirmation (AID 434950;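 active means membrane potential signal rise above negative control mean plus 3 SD in both duplicates, also active in the earlier TRPC4 screen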); settings: HEK293 TRPC6, membrane potential fluorescence, at 10 µM; activation: hits give high values; outcome: activation
[11] = target: Short transient receptor potential channel 6 (Mus musculus) (UniProt Q61143); assay: positive modulators of mouse TRPC6 channel – HEK293 cells, membrane potential dye, duplicate, selectivity assay for TRPC4 potentiator project, confirmation (AID 434952); settings: HEK293 TRPC6, membrane potential dye fluorescence, at 10 µM, maximal acetylcholine added after compound; hits give high values
[12] = target: Short transient receptor potential channel 4 (Mus musculus) (UniProt Q9QUQ5); assay: calcium flux activators in TRPC4/5HT1a cells, counter-screen for TRPC4 activator project, cell-based, second counter screen, HEK293 TRPC4/5HT1a, Fluo-4 (AID 434977;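 active means calcium signal rise above buffer-control mean plus 5 SD in both duplicates, and also a hit in the primary screen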); settings: Fluo-4 calcium flux, at 10 µM; hits give high values
[13] = serotonin-gated TRPC4 signal block – cell-based, second counter screen, HEK293 TRPC4/5HT1a, Fluo-4, counter-screen for TRPC4 inhibitor project, confirmation (AID 434978;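 active means primary screen active whose calcium signal fell more than 3 SD beyond the full-serotonin control mean in both duplicate plates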;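 on outcome: serotonin given first at submaximal then at maximal dose after compound preincubation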); settings: Fluo-4 calcium flux, at 10 µM, serotonin added to trigger calcium flux; hits give high values
[14] = tested on: TRPC4 (mouse), co-expressed with 5HT1a in HEK293; assay: enhancement of serotonin-evoked TRPC4 response – cell-based, second counter screen, HEK293 TRPC4/5HT1a, Fluo-4, counter-screen for TRPC4 potentiator project, confirmation (AID 434979;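 active means signal rise over 3 SD above mean of control wells given weak agonist, in both repeats and first screen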); settings: Fluo-4 calcium flux, at 10 µM, serotonin added at its EC20 dose; hits give high values
[15] = nonspecific calcium rise without TRPC4 – cell-based, HEK293 mu-opioid receptor line, counter-screen for TRPC4 activator project, confirmation (AID 449723;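 active means hit in primary screen, with calcium signal over 5 SD above buffer well mean in both duplicates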;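 further: counter screen cells carry the mu-opioid receptor alone and lack TRPC4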); settings: HEK293 mu-opioid cells, Fluo-4 calcium fluorescence, at 10 µM; hits give high values
[16] = nonspecific potentiation of DAMGO calcium response – cell-based, HEK293 mu-opioid receptor line, counter-screen for TRPC4 allosteric potentiator project, confirmation (AID 449724;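 active means calcium signal rise more than 3 SD above the low-dose agonist control mean, in both duplicate plates and the primary screen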); settings: HEK293 mu-opioid receptor cells, Fluo-4 calcium flux, at 10 µM, compound added before EC20 DAMGO stimulus; hits give high values

Measured: inhibition

Sequence of Short transient receptor potential channel 6 (Mus musculus) (Q61143 whole entry, looked up): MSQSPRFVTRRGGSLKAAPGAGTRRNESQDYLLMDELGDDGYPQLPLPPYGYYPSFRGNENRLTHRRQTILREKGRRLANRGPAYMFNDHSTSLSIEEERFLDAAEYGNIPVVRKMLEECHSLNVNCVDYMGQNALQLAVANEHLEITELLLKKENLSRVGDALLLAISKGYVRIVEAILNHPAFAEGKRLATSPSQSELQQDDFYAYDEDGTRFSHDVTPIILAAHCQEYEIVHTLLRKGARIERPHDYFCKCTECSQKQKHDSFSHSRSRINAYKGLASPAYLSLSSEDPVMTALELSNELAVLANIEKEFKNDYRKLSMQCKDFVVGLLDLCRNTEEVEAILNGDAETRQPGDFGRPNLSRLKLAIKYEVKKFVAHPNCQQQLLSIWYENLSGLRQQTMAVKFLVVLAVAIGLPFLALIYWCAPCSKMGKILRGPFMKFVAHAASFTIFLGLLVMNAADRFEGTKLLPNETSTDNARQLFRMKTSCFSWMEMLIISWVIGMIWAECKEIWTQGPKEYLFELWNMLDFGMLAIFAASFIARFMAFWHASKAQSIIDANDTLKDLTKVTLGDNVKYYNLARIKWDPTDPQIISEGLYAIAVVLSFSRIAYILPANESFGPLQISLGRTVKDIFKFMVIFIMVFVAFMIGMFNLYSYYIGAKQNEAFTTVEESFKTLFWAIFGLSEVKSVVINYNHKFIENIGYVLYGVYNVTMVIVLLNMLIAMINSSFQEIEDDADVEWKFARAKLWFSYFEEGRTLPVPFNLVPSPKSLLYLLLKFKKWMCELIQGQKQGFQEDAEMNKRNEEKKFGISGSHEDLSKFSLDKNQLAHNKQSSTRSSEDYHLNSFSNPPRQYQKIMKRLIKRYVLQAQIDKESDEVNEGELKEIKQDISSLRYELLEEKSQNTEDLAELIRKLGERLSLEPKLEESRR
Sequence of Short transient receptor potential channel 4 (Mus musculus) (Q9QUQ5 whole entry, looked up): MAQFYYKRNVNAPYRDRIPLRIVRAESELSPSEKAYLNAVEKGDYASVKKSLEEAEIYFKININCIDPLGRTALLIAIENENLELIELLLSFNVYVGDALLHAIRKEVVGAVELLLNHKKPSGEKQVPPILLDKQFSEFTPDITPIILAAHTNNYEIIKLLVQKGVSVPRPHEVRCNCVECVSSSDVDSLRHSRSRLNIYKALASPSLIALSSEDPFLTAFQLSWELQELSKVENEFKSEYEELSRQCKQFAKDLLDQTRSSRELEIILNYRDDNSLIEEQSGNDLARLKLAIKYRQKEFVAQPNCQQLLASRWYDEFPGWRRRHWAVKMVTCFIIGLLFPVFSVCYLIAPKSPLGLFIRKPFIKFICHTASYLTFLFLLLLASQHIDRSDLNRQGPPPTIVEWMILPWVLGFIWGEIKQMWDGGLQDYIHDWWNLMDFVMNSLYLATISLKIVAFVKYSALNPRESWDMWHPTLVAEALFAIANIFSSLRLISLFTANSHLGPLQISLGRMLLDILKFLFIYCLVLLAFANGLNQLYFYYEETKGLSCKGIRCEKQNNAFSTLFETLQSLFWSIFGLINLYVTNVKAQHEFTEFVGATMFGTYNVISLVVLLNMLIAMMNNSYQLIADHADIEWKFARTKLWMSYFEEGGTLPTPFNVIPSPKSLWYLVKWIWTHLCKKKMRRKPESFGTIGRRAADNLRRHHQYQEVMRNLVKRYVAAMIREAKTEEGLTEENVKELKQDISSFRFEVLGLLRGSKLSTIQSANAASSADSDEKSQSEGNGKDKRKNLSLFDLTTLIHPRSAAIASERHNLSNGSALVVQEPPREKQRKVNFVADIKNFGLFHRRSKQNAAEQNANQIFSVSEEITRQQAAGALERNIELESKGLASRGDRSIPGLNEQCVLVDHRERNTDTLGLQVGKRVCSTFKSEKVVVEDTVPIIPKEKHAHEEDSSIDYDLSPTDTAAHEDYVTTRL

COc1ccc(-c2csc(NC(=O)Cc3cccc4ccccc34)c2C(=O)O)cc1
active: [5] 90% | [13] 40.2%
inactive: all other assays above

Cc1nn(C(=O)c2cccnc2)c(C)c1Sc1ccccc1
active: [5] 92% | [13] 16.5%
inactive: all other assays above

COc1ccc(C2CC2/C(=N/O)c2ccccc2)cc1 (stereo not given)
active: [5] 94% | [13] 7.57%
inactive: all other assays above

O=C(CN1CCCCC1)N1c2ccccc2Oc2ccccc21
active: [5] 95% | [13] 9.39%
inactive: all other assays above

CC(C)C1=Nc2cccc3cccc(c23)N1
active: [5] 95% | [6] 49% | [13] 17.1%
inactive: all other assays above

O=C(CSc1nc(=O)n(CCN2CCOCC2)c2c1CCC2)Nc1ccc(OC(F)(F)F)cc1
active: [5] 69%
inactive: all other assays above

CC1(C)CC(NC(=O)c2cc(COc3cccc(C(F)(F)F)c3)on2)CCO1 (stereo not given)
active: [5] 90% | [13] 25.2%
inactive: all other assays above

Cc1cc(OCc2cc(C(=O)NCC3(C)COC3)no2)cc(C)c1Cl
active: [5] 66% | [13] 40.6%
inactive: all other assays above

Cc1ncsc1CCOC(=O)c1cccc([N+](=O)[O-])c1
active: [5] 83% | [6] 49% | [13] 40%
inactive: all other assays above

O=C(c1ccc(Cl)c(Cl)c1)N(Cc1ccco1)c1ccc(O)cc1
active: [5] 94% | [13] 32%
inactive: all other assays above

CC12CC3(C)CC(C)(C1)CC(NC(=O)N1CCCC1)(C2)C3
active: [5] 76%
inactive: all other assays above

CC(C)Oc1cccc(C(=O)C2CCCN(Cc3cnn(C(C)C)c3)C2)c1 (stereo not given)
active: [5] 93% | [6] 47%
inactive: all other assays above

NC(=O)c1nsc(C(=O)N(Cc2ccco2)C(C(=O)NCc2ccc(F)cc2)c2ccc(O)cc2)c1N (stereo not given)
active: [5] 84% | [6] 55% | [13] 25.1%
inactive: all other assays above

c1ccc(Cn2c(CN3CCCC3)nc3ccccc32)cc1
active: [5] 96% | [6] 67% | [13] 18%
inactive: all other assays above

Cc1cc(C)c2c(=O)n(CC(=O)NCCCN3CCN(c4ccccc4F)CC3)sc2n1
active: [5] 90% | [6] 55%
inactive: all other assays above

C=CCc1ccccc1OCC(CN1CCCCC1)OC(C)=O (stereo not given)
active: [5] 74% | [6] 43%
inactive: all other assays above

CCOC(=O)c1c(NC(=O)C(C)Sc2nnc(C)c(=O)[nH]2)sc2c1CCCC2 (stereo not given)
active: [5] 77% | [6] 87% | [13] 28.1%
inactive: all other assays above

CC(C)(c1ccccc1)c1ccc(OCCCNCCO)cc1
active: [5] 79% | [13] 13.3%
inactive: all other assays above

OC(COc1ccccc1)CN1C2=NCCCN2c2ccccc21 (stereo not given)
active: [5] 84%
inactive: all other assays above

O=C(Nc1ccc(Oc2ccccc2)nc1)C1CCN(Cc2ccccc2)CC1
active: [5] 74% | [13] 32.6%
inactive: all other assays above

N#Cc1c(N2CCCCC2)nc(N)c2c(N)nc3c(c12)CC(c1ccccc1)O3 (stereo not given)
active: [5] 87% | [6] 49% | [13] 31.5%
inactive: all other assays above

Cc1cc(Cl)c2oc(C(=O)N(C)Cc3nccn3C)c(C)c2c1
active: [5] 84%
inactive: all other assays above

Cc1ccn2cc(CCNC(=O)c3ccc(Br)o3)nc2c1
active: [5] 89% | [13] 34.1%
inactive: all other assays above

Cc1ccc(Oc2ccccc2/C=N/O)cc1
active: [5] 89% | [13] 10.1%
inactive: all other assays above

Cc1ccc(Nc2cc(C)nc3c(C)cccc23)cc1
active: [6] 54% | [9] 22% | [13] 35.3%
inactive: all other assays above

CCOC(=O)C(C)Sc1nc2c(c(=O)[nH]c(=O)n2C)n1Cc1ccc(Cl)cc1 (stereo not given)
active: [5] 93% | [6] 68% | [13] 19.9%
inactive: all other assays above

Cn1nnnc1SCCNCc1ccccc1OCc1ccc(Cl)cc1
active: [5] 88% | [6] 45% | [13] 23.5%
inactive: all other assays above

Cc1ccc(OCc2cc(C(=O)N(C)CCc3nc4ccccc4[nH]3)no2)cc1C
active: [5] 69%
inactive: all other assays above

Cc1ccc(C)c(S(=O)(=O)/N=C2\C=C(NS(=O)(=O)c3ccccc3)C(=O)c3ccccc32)c1
active: [5] 92% | [9] 33%
inactive: all other assays above

Cc1ccc(O)c(Sc2cc(C)ccc2O)c1
active: [5] 97% | [9] 44.5% | [13] 13.7%
inactive: all other assays above
